Assay outcomes from PubChem.
TDP1 cell CPT: DT40-hTDP1 cell growth loss with CPT. chicken DT40 Tdp1-/-;hTDP1 cells + 20 nM CPT, ATP luminescence, 48 h. Potency, µM (doses to about 46.2 µM), inactives show at the highest dose activity change, negative = growth inhibition, usual class: inhibitors. 420,000 tested, 12% active. AID 686979; note: potency is the fitted concentration of half-maximal effect; nearly all actives have a fitted effect of over 55% in size
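Chicken DT40 Tdp1-/- cells complemented with human TDP1, 400 cells/well, exposed to compounds plus 20 nM camptothecin for at least 48 h at 37 C; viability read as ATP content by CellTiter-Glo luminescence.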
IL-1B inflam inh: blocks inflammasome-driven IL-1 beta release | activity change, % at 57.5 µM | 360,000 tested, 4.7% active | THP-1 LPS/ATP IL-1B secretion, AlphaLISA, 16 h; active compounds read low; in the data active = activity change below about -50%; inconclusive = mostly about -30% to -49%
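THP-1 cells pretreated 1 hr with compounds (up to 57.5 uM final), then stimulated with LPS (250 ng/mL final) plus ATP (1.25 mM final); secreted IL-1B measured by AlphaLISA after 16 hr, decreased signal indicating inhibition.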
LDHA inh: LDHA (human) enzyme inhibition. P00338. purified LDHA, NADH/diaphorase-resazurin fluorescence; active compounds read low. activity change, % (values are at about 110 or 230 µM). 480,000 tested, 0.15% active; in the data active = activity change below about -30%; inconclusive = mostly about -25% to -30%;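 note: plate controls were DMSO wells for no effect and wells without enzyme for full effect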
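Human LDH5 (2 nM) was incubated with 0.06 mM NADH and 0.2 mM pyruvate for 5 min at room temperature in Tris pH 7.4. Remaining NADH was coupled through diaphorase/resazurin, and resorufin fluorescence was read at 0 and 20 min.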
RORgamma inh: inhibitors of mouse ROR gamma transcriptional activity; P51450; Drosophila S2 Gal4-RORgamma UAS-luciferase reporter, 20 h; Potency, µM (top dose mostly 53.6 µM), inactives show top-dose activity change, negative = inhibition, usual class: inhibitors; 310,000 tested, 5.4% active; AID 2551; note: potency is the fitted concentration of half-maximal effect; nearly all actives have a fitted effect of over 60% in size
Target sequence (P51450 whole entry, looked up, the tested form may be a part): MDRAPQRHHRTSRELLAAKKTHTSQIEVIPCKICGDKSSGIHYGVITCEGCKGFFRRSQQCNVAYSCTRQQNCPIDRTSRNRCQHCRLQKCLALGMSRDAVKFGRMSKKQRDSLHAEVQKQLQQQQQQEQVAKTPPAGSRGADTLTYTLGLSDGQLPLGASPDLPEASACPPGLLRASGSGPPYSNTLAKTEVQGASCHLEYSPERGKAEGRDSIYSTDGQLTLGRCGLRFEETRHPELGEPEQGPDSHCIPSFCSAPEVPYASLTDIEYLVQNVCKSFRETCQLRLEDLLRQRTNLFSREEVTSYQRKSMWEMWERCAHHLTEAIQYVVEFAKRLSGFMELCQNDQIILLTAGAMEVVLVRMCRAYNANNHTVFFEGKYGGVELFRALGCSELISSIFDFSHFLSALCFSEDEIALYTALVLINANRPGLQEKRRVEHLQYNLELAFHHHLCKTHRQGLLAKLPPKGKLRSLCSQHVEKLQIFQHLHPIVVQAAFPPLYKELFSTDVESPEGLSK
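Stable Schneider cell line, Gal4 DNA-binding domain fused to ROR gamma, UAS-luciferase. Cmpd 1 hr RT → CuSO4 700 uM final → 20 hr RT → luciferase reagent 10 min → luminescence.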
Gal4-VP16 FLuc: inhibits Gal4-VP16 luciferase reporter, ROR gamma counter-screen; Drosophila S2 Gal4-VP16 UAS-luciferase, luminescence, 20 h; Potency, µM (doses to about 53.6 µM), without a hit: at the highest dose activity, negative = inhibition, most hits filed as inhibitors; 310,000 tested, 3.5% active; AID 2546;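 note: Gal4-VP16 expression switched on by copper sulfate through the metallothionein promoter; potency is the fitted concentration of half-maximal effect; nearly all actives have a fitted effect of over 50% in size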
DT40 TDP1 no CPT: qHTS for Inhibitors of human tyrosyl-DNA phosphodiesterase 1 (TDP1): qHTS in cells in absence of CPT | DT40 Tdp1-/- hTDP1 cells, no CPT, ATP luminescence, 48 h | Potency, µM (highest dose often 46.2 µM), without a hit: top-dose activity change, negative = growth inhibition, most hits filed as inhibitors | 420,000 tested, 15% active | AID 686978, 2013; note: potency is the fitted concentration of half-maximal effect; nearly all actives have a fitted effect of over 55% in size
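No-CPT arm: Tdp1-/-;hTDP1 DT40 cells (400/well) plus compounds, incubated ≥48 hr at 37 °C. Readout CellTiter-Glo luminescence.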
An asterisk follows results filed as active; ? = inconclusive; . = no result shown. In the library only some 18% were active in any assay of this set; here they are far more common. Unless noted, calls come from the whole dose curve; as a rule, active = well fitted curve in the direction sought with a large enough effect; inconclusive = small, poorly fitted or top-dose-only effect, or another doubt; inactive = no such curve, though single readings can be large; an effect the other way counts as inactive or inconclusive. Unless noted, % is set by controls: 0 for no effect and ±100 for the full control effect.

SMILES	TDP1 cell CPT	IL-1B inflam inh	LDHA inh	RORgamma inh	Gal4-VP16 FLuc	DT40 TDP1 no CPT
Cc1ccccc1CN1C(=O)c2ccccc2Sc2ccc(C(=O)N3CCCC3)cc21	21µM*	.	-4	.	.	16µM*
CCOC(=O)C1CCN(C(=O)CCCCn2c(=O)[nH]c3ccccc3c2=O)CC1	-15%	20	-5	35%	-2%	-9%
O=CNc1c(Br)cc2c(c1Br)Cc1cc(Br)ccc1-2	-17%	10	0	.	.	-10%
O=C(C1CCCN(S(=O)(=O)c2ccc(F)cc2)C1)N(Cc1cccs1)C1CC1 (configuration not stated)	13µM*	-14	-3	?	2%	18µM*
Cc1ccc(NC(=O)c2ccccc2)cc1C	0%	-3	-2	.	.	-11%
CN(C)c1ccc(C(N)=S)cc1	.	.	6	.	.	.
CC(C)(c1ccccc1)c1ccc(OC(=O)C2CCS(=O)(=O)C2)cc1 (configuration not stated)	.	.	6	.	.	.
Cc1cc(C(=O)CSc2nc3cc([N+](=O)[O-])ccc3o2)c(C)n1C1CC1	.	.	5	.	.	.
CC(=O)c1cccc(NC(=O)c2cccc3c(-c4cccc(C(N)=O)c4)coc23)c1	9.2µM*	0	-3	.	.	12µM*
NCCOc1ccccc1	.	.	-3	.	.	.
Cc1ccc(OCCN)c(C)c1	.	.	7	.	.	.
CCc1nn2c(=O)cc(CNc3ccccc3C(=O)NC3CC3)nc2s1	.	.	6	.	.	.
C=CCN1CCCC(C(=O)OCC)C1 (configuration not stated)	.	.	0	.	.	.
CC[C@]12c3[nH]c4ccccc4c3CCN1C(=O)C(CC(=O)NCc1cccc(C(F)(F)F)c1)C[C@@H]2C(=O)N1CCN(C(=O)c2ccco2)CC1 (some centres not stated)	18µM*	-52*	-4	.	.	?
COc1ccccc1NC(=O)N(Cc1cccs1)Cc1cc2cc3c(cc2[nH]c1=O)OCO3	?	8	-2	?	-7%	16µM*
Cc1ccc(OCc2cc(C(=O)N(CCO)Cc3cccs3)no2)cc1C	?	-62*	-1	-11%	25%	?
COc1ccccc1C(=O)Oc1ccc2c(=O)c(-c3ccccc3OC)c(C)oc2c1	.	.	-4	.	.	.
Cc1ccc(S(=O)(=O)c2cn(C)c3cc(N4CCCCCC4)c(F)cc3c2=O)cc1	?	.	-3	.	.	16µM*
Cc1c(C(=O)N2CCC(C(=O)Nc3ccc4c(c3)OCO4)CC2)oc2ccccc12	.	.	13	.	.	.
O=C(CCN1C(=O)/C(=C/c2ccc(F)cc2)SC1=S)Nc1cccnc1	2%	-19	-3	16%	3%	-6%
COc1ccc(C(=O)Nc2ccc(Cl)c(S(=O)(=O)N3CCOCC3)c2)cc1	?	-75*	-11	.	.	?
O=C(CN1CCN(CC(=O)Nc2ccccc2Cl)CC1)NCC1(N2CCCCC2)CCCCC1	?	-8	-6	.	.	21µM*
CC1=C(C(=O)OC2CCCCC2)C(c2cccs2)n2c(nc3ccccc32)N1 (configuration not stated)	-19%	3	-6	4.5µM*	?	?
CSc1cccc(NC(=O)/C=C/c2ccc(Cl)cc2Cl)c1	.	.	9	.	.	.
CC(C)OCCCn1c(=S)[nH]c2cc3c(cc2c1=O)OCO3	-20%	20	2	4µM*	6.3µM*	-27%
SMILES	TDP1 cell CPT	IL-1B inflam inh	LDHA inh	RORgamma inh	Gal4-VP16 FLuc	DT40 TDP1 no CPT
O=S(=O)(c1ccccc1)N1CCCCC1CCc1ccccc1 (configuration not stated)	?	-29	-1	.	.	13µM*
Cc1ccc2c(CN3CCc4cc(S(N)(=O)=O)ccc43)cc(=O)oc2c1C	.	.	3	.	.	.
Cc1ccc(OCCNC(=O)c2cc3ccccc3oc2=O)c(C)c1	.	.	0	.	.	.
CC(C)Oc1cccc(C(=O)C2CCCN(C(=O)CCc3cnn(C)c3)C2)c1 (configuration not stated)	16µM*	14	-3	21%	-9%	?
CC(C)(C)NC(=O)c1nn(-c2ccccc2)c(=O)c2ccccc12	.	.	-14	.	.	.
COc1ccc(C(=O)N(c2ccc(OC)cc2)S(=O)(=O)c2ccc3c(c2)n(C)c(=O)n3C)cc1	?	.	-13	.	.	?
COC(=O)c1cccc(C23CC4(C2)[C@H](CN(C)[C@@H]4c2ccccc2)C3c2ccc(C(F)(F)F)cc2)c1 (some centres not stated)	?	7	-5	34%	-3%	?
COc1ccccc1Cc1nc2ccccc2nc1SCC(=O)N1CCN(c2ccccc2)CC1	21µM*	.	0	.	.	23µM*
Cc1ccc(-c2nc(COc3ccccc3F)co2)cc1	.	.	15	.	.	.
CCC(C)C(=O)NCc1ccc(COC)cc1 (configuration not stated)	.	.	1	.	.	.
COc1cc(/C=N/Nc2ccc(C(=O)O)cc2)ccc1O	1%	7	5	2.8µM*	2.2µM*	10%
COc1ccccc1-c1nc(CSc2nc(C)cc(=O)[nH]2)c(C)o1	.	.	1	.	.	.
COc1cc(/C=C/C(=O)C2C(=O)C=C(C)OC2=O)cc(Cl)c1OC(F)F (configuration not stated)	.	.	13	.	.	.
C=C(C)CN(CC)C(=O)CCc1ccsc1	.	.	-13	.	.	.
O=C(OCc1cn(Cc2ccccc2)nn1)c1ccccc1	-3%	23	-2	28%	-6%	-3%
Cc1cc(C)c2c(-n3cccc3)nn(CCCC(=O)NCc3ccc(Cl)cc3)c2n1	.	.	-3	.	.	.
CC(C)c1ccc(/C=C/C(=O)NC2=NCCS2)cc1	.	.	.	8.9µM*	?	.
COc1ccc(C(=O)OCc2nc(N)c3ccccc3n2)c(O)c1	.	.	-3	.	.	.
CCn1c(=O)cc(OCC(=O)NCCC(C)C)c2ccccc21	29µM*	-17	-4	-6%	0%	?
Nc1cc(Cl)nc(N/N=C/c2c(O)ccc3ccccc23)n1	?	71	10	0.63µM*	11µM*	16µM*
Cc1cccc(NC(=O)CN2C(=O)c3cccnc3Oc3ccc(Cl)cc32)c1C	-98%	.	4	.	.	21µM*
CC(=O)c1ccc(NC(=O)COc2ccccc2C(=O)Nc2ccccc2)cc1	11µM*	2	-4	33%	1%	11µM*
CCCCCN1C(C(=O)c2ccccc2)=C(NC(=O)c2ccc(C)cc2)c2ccccc2S1(=O)=O	18µM*	.	-1	.	.	16µM*
